For 56 molecules, Potency results are on record in PubChem BioAssay AID1347416 (National Center for Advancing Translational Sciences (NCATS), 2020).

Among all 4,100 compounds or so, about 1,600 (39%) were called active. Another 25% or so got no clear call; they are omitted. Calls follow the shape of the dose curve; as a rule, active = well fitted inhibition curve with a large enough effect; inconclusive = small, poorly fitted or top-dose-only effect; inactive = no such curve, though single readings can be large or run the other way. This is one part of the list. Where a call stands in place of a potency, no number is given.
Potency is read from the fitted curve at half-maximal effect.

The experiment can be described thus: qHTS Validation assay for Inhibitors of Plasmodium falciparum Dd2 growth in vitro. Also: nearly all actives have a fitted effect of over 70% in size. The settings on record: P. falciparum Dd2 in RBCs, SYBR Green growth, 72 h; series mostly up to 28.7 µM. The gist of the method:
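P. falciparum Dd2-infected red blood cells (2.5% hematocrit, 0.3% parasitemia) grown 72 h at 37 °C under 5% O2 with compounds in a titration, 29 uM to 0.5 nM final. Growth read as SYBR Green-1 fluorescence after ~16 h lysis; artesunate 300 nM as positive control.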
Consider `Cc1ccc(CN2CCc3nc(C(=O)Nc4cccnc4)oc3CC2)o1`, for which the Potency entry is “inactive”.

Regarding `COc1ccccc1NC(=O)Cn1c(=O)n(CCC(=O)NCC2CCCO2)c(=O)c2cc(OC)c(OC)cc21` (stereo unspecified), the Potency entry was “inactive”.

`CC(=O)Oc1c(-c2ccc(NC(=O)CC(C)C)cc2)c(-c2ccc(F)cc2)nn1-c1ccc(F)cc1`: the Potency is 13.3 µM (active).

For `Cc1cccc(N(C)S(=O)(=O)c2nnc(NC(=O)C(C)Oc3ccccc3)s2)c1` (stereo unspecified), the Potency entry is “inactive”.

As to `COc1ccc(C(=O)N2CCN(c3nnc4cccc(C)n34)CC2)cc1F`, the Potency result was “inactive”.

As for `COc1ccccc1C1c2[nH]c3ccccc3c2C[C@H]2C(=O)N(C3CCN(Cc4ccccc4)CC3)CC(=O)N12` (stereo partly specified), the Potency is 2.11 µM (active).

In the case of `COc1ccc(-c2cnc([C@@H]3COCCN3Cc3ccccc3O)[nH]2)cc1`, the Potency was 17.2 µM (active).

As to `O=C(Nc1ccc(F)c(F)c1)c1ccc(=O)n(Cc2ccc(F)cc2)c1`, the Potency result was “inactive”.

As to `CCNc1nc(NC(C)CC)nc(ON=C(C)C)n1` (stereo unspecified), the Potency was 8.41 µM (active).

Regarding `CCOC(=O)c1nnn(-c2nonc2-n2cccc2)c1CN1CCCCC1`, the Potency is 7.5 µM (active).

On to `COC(=O)CNC(=O)N1CCCCC1c1nc(CCOc2cccc(C)c2)no1` (stereo unspecified), for which the Potency result is “inactive”.

Turning to `CN1CCCCCC(O)c2cc(C(=O)N3CCN(Cc4ccccc4)CC3)ccc21` (stereo unspecified), the Potency result was “inactive”.

As to `CCc1ccc(Oc2c(C(F)(F)F)oc3c(CN4CCCC(C)C4)c(O)ccc3c2=O)cc1` (stereo unspecified), the Potency was 1.33 µM (active).

In the case of `CN1c2cc(C(=O)Nc3ccc(F)cc3)ccc2C(=O)N2CCCCC21` (stereo unspecified), the Potency entry is “inactive”.

On to `CCOC(=O)c1c(S(=O)(=O)N2CCCC(C(=O)N3CCN(c4cccc(C)c4C)CC3)C2)c(C)n(C)c1C` (stereo unspecified), for which the Potency was 1.06 µM (active).

Regarding `COc1cccc(-c2cc(C(=O)NCC34CCC=C3N(C)C(=O)CC4)[nH]n2)c1` (stereo unspecified), the Potency entry was “inactive”.

Take `CN1C(=O)C2(c3ccccc31)N(C)CC(c1ccccc1)C21SC(=S)N(Cc2ccco2)C1=O` (stereo unspecified): the Potency was 13.3 µM (active).

Consider `COCc1noc(CC2CCOC3(CCN(C(=O)c4c[nH]c5ccccc45)CC3)C2)n1` (stereo unspecified), for which the Potency result is “inactive”.

`O=C(Nc1ccc(CN2CCOCC2)cc1)c1ccc(-c2ccc(Br)cc2)o1`: the Potency result was “inactive”.

On to `CC1=C(CC(=O)c2ccc(Cl)cc2)C(=O)c2ccccc2C1=O`, for which the Potency is 0.211 µM (active).

`N#Cc1cc(C#N)c(N2CCN(c3cccc(Cl)n3)CC2)nc1N`: the Potency is 3.35 µM (active).

On to `CCCCCCc1cc2cc(-c3nnc(-c4ccc(C)cc4)o3)c(=O)oc2cc1O`, for which the Potency entry was “inactive”.

With `COc1cc2nc(NCc3ccccc3Cl)n3nc(-c4cccnc4)nc3c2cc1OC`, the Potency is 2.11 µM (active).

`O=c1cc(N2CCOCC2)oc2c(N3CCN(c4ccccn4)CC3)nccc12`: the Potency entry is “inactive”.

Turning to `COc1cc(OC)cc(C(=O)N2CCC(c3nc(C4CCOC4)no3)CC2)c1` (stereo unspecified), the Potency result is “inactive”.

For the molecule `Cc1nn(-c2ccccc2)nc1-c1nnc(-c2ccc(C(F)(F)F)cc2)o1`, the Potency result is “inactive”.

In the case of `Cc1ccc(C(=O)N2CCc3nc4cc(-c5ccccc5)[nH]n4c(=O)c3C2)cn1`, the Potency result was “inactive”.

`COc1ccc(C(=O)N2CCc3nn(Cc4ccccc4)c(=O)n3CC2)cc1F`: the Potency result was “inactive”.

As for `Cc1cccc(CN2CCCN(Cc3ccncc3)C(c3ccccc3)CC(=O)NCC2)c1` (stereo unspecified), the Potency was 4.22 µM (active).

On to `COCC(=O)NC[C@H]1CCN(Cc2ccc(Cl)cc2)C[C@H]1N(C)C`, for which the Potency result was “inactive”.

Turning to `CC(=O)Oc1ccc2ccccc2c1C(NC(=O)C(C)C)c1cccc([N+](=O)[O-])c1` (stereo unspecified), the Potency is 16.8 µM (active).

With `CCOc1ccccc1NC(=O)Cn1c(-c2ccc(Cl)cc2)noc1=O`, the Potency is 5.96 µM (active).

As to `COc1ccc(Nc2cc(C)c3cc(NC(=O)c4cc(OC)cc(OC)c4)ccc3n2)cc1`, the Potency was 0.75 µM (active).

As to `Cc1cn2nc(C(=O)Nc3ccc4c(c3)OCCO4)cc2c(N(C)Cc2ccccc2)n1`, the Potency entry is “inactive”.

`Cc1ccc(NC(=O)c2c(C)oc3ccc(O)c(CN4CCCCCC4)c23)c(C)c1`: the Potency was 4.73 µM (active).

As for `Oc1ccc(-c2n[nH]c(=S)n2-c2ccc3c(c2)OCCO3)c(O)c1`, the Potency is 2.66 µM (active).

`CCCc1nc2nc(C)c(NS(=O)(=O)c3ccc(F)cc3)c(=O)n2[nH]1`: the Potency entry was “inactive”.

For `CN(C)c1cccc(C(=O)N2CCC(c3n[nH]c(=O)n3-c3ccccc3)CC2)c1`, the Potency result was “inactive”.

In the case of `O=C(Nc1ccc(Br)cc1)c1ccc(F)c(S(=O)(=O)NC2CCCCCC2)c1`, the Potency was 9.44 µM (active).

On to `O=C(c1cc(C(F)(F)F)[nH]n1)N1CC[C@@H](c2ccc(F)cc2)[C@H](O)C1`, for which the Potency entry is “inactive”.

As to `Cc1ccc2c(c1)c1c3n2CCCN(Cc2ccccc2)C3CCC1` (stereo unspecified), the Potency was 4.22 µM (active).

For `Cc1noc(C)c1COC(=O)/C=C/c1ccc(Cl)cc1`, the Potency result is “inactive”.

Consider `O=C(NCc1nnc2ccc(-c3ccccc3)nn12)c1cc(Cl)ccc1F`, for which the Potency result is “inactive”.

For the molecule `CCn1nc(C)cc1C(=O)N1Cc2cnn(Cc3ccc(F)cc3)c2C1`, the Potency result was “inactive”.

Turning to `CCOCCCn1c(=N)c(C(=O)NCc2cccnc2)cc2c(=O)n3ccccc3nc21`, the Potency entry was “inactive”.

Regarding `O=C(Nc1ccc([N+](=O)[O-])cc1)Nc1nc(-c2ccc(Cl)s2)cs1`, the Potency is 2.99 µM (active).

With `COc1cc(O)c(C(CCN2CCOCC2)c2ccc3c(c2)OCO3)c(OC)c1` (stereo unspecified), the Potency was 4.22 µM (active).

With `COc1cccc(NC(=O)CN(C)C(=O)c2ccc(-c3cccc(C(F)(F)F)c3)o2)c1`, the Potency is 0.596 µM (active).

Regarding `CCOC(=O)c1c(C)[nH]c(C(=O)OCc2c(C)noc2C)c1C`, the Potency result is “inactive”.

For the molecule `CCc1ccc(Oc2c(C(F)(F)F)oc3c(CN4CCN(CC)CC4)c(O)ccc3c2=O)cc1`, the Potency was 0.376 µM (active).

As for `O=C1Nc2ccccc2C12Nc1ccccc1-c1nc3ccccc3n12` (stereo unspecified), the Potency is 6.68 µM (active).

On to `CCCc1nn2c(=O)cc(COC(=O)c3cccc(NC(=O)COc4ccccc4C)c3)nc2s1`, for which the Potency is 13.3 µM (active).

In the case of `Cc1nn2c(c1-c1ccccc1Oc1ccccc1)N(Cc1cccc(O)c1)CCC2`, the Potency is 10.9 µM (active).

As for `N#CC(=C1CCCC1)c1nc(-c2ccccc2O)cs1`, the Potency was 9.44 µM (active).

For `CCn1nccc1C(=O)N1CCC(C(=O)N2CCCCCCNC(=O)CC2)CC1`, the Potency result was “inactive”.

As to `CCO[C@H]1CN(C(=O)CCc2nc3c(C)c(C)ccc3[nH]2)C[C@@H]1O`, the Potency entry was “inactive”.
